Most compounds without a hit are left out; they make up all but 7.3% or so of the library.
HCMV antiviral – inhibitors of human cytomegalovirus; 410,000 tested, 4.5% active; HFF cells, HCMV-luciferase reporter, 72 h; hits give low values; AID 1259415; activity change, negative = inhibition, % at 57.5 µM; in the data active means activity change below about -60%; inconclusive means no clear call, values can overlap the other calls; inactive means above about -39%
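Steps: HFFs plated, 16 h 37C; compounds added; HCMV-luciferase added to MOI 1 PFU/cell; 72 h 37C; OneGlo reagent, 5 min room temperature; luminescence read, normalized to controls.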
FMDV inh – antivirals against foot and mouth disease virus; FMDV antiviral cell-based qHTS; Potency, µM (titrated, usually from 57.9 µM), for the others: top-dose activity change, negative = inhibition, hits mostly inhibitors; 410,000 tested, 1.2% active; AID 1159524; calls by dose curve; tested in HEK293T cells; further: read-out not given here; potency means the concentration at half of the fitted maximal effect; nearly all actives have a fitted effect of over 45% in size
Vaccinia mCherry – vaccinia inhibition (mCherry reporter); Vaccinia virus mCherry reporter infection, fluorescence; Potency, µM (series often up to 36.5 µM), inactives show at the highest dose activity change, negative = inhibition, hits mostly inhibitors; 310,000 tested, 0.63% active; AID 720579; calls by dose curve; tested in A549 cells; further: potency means the concentration at half of the fitted maximal effect; nearly all actives have a fitted effect of over 35% in size
VACV Venus inh – vaccinia inhibition (Venus reporter). Vaccinia virus Venus reporter expression, fluorescence. Potency, µM (series often up to 36.5 µM), for inactives: at the top dose activity change, negative = inhibition, usual class: inhibitors. 330,000 tested, 0.46% active. AID 720580; calls by dose curve; tested in A549 cells; further: potency means the concentration at half of the fitted maximal effect; nearly all actives have a fitted effect of over 30% in size
HCV inh – blocks hepatitis C virus; Huh7.5.1 HCVcc-Cre infection, luciferase reporter, 44 h; Potency, µM (doses to about 41.8 µM), without a hit: at the highest dose activity change, negative = inhibition, most hits filed as inhibitors; 340,000 tested, 3.4% active; AID 651820; active means well fitted inhibition curve with a large enough effect; inconclusive means small, poorly fitted or top-dose-only effect, or another doubt; inactive means no such curve, though single readings can be large or run the other way; further: potency means the concentration at half of the fitted maximal effect
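HCVcc-Cre virus at an moi near 0.5 was added right after compound to cells cultured 4 h from seeding (1,000 cells/well). Luciferase activity was determined 44 h later, 15 min after substrate addition at RT.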
Numbers without * were called inactive; ! = not confirmed by another sample; [ ] = remark or other dose. On the % scale 0 is the no-effect control and ±100 the full control effect.

What do the screens show for `CC(C)n1c(-c2ccc(C(C)(C)C)cc2)n[nH]c1=S`?
HCMV antiviral: -72.1*; FMDV inh: inconclusive; HCV inh: inconclusive

Results for CCOc1ccccc1/C=N/Nc1ccccc1[N+](=O)[O-] ?
HCMV antiviral: 7.7; FMDV inh: 26.0%; Vaccinia mCherry: -8.9%; VACV Venus inh: -9.8%; HCV inh: inconclusive

Results for CSCCC(c1nnnn1Cc1ccccc1)N1CCC(n2c(=O)[nH]c3ccccc32)CC1 (configuration not stated) ?
HCMV antiviral: -90.0*; FMDV inh: -26.2%; Vaccinia mCherry: -13.9%; VACV Venus inh: -19.3%

How did Clc1ccc(-c2ccc(C=Nc3ccc(N4CCOCC4)cc3)o2)c(Cl)c1 do in these assays?
HCMV antiviral: -25.7; FMDV inh: 5.6%; Vaccinia mCherry: -15.9%; VACV Venus inh: -11.7%; HCV inh: 5.5%

How did CS(=O)(=O)c1ccc(N)c(SSc2cc(S(C)(=O)=O)ccc2N)c1 do in these assays?
HCMV antiviral: -82.4*; FMDV inh: 4.3%; Vaccinia mCherry: inactive; VACV Venus inh: -6.5%; HCV inh: -11.7%

What do the screens show for `COc1cccc(NS(=O)(=O)c2ccc3[nH]cc(C(=O)NC(C)c4ccccc4)c(=O)c3c2)c1` (configuration not stated)?
HCMV antiviral: inconclusive; FMDV inh: 22.2%; Vaccinia mCherry: -19.2%[7.34 µM]; VACV Venus inh: -3.2%[7.34 µM]

Results for Cc1cc(C)c(S(=O)(=O)N[C@H]2CC[C@@]34CCCN3C(=O)CCC[C@H]4[C@H]2C)c(C)c1 ?
HCMV antiviral: 18.9

What do the screens show for `N#CCCn1c(=O)cnc2cnc(Nc3ccccc3)nc21`?
FMDV inh: 3.0%

What do the screens show for `CCCN(CCC)C(=O)CSc1nc2n[nH]c(C)c2c(=N)n1-c1ccc(OC)cc1`?
HCMV antiviral: 27.6; FMDV inh: 22.4µM*; VACV Venus inh: inconclusive; HCV inh: inconclusive

What do the screens show for `O=C(CN1C(=O)CCC1=O)Nc1nc(-c2ccc3ccccc3c2)cs1`?
HCMV antiviral: inconclusive; FMDV inh: 44.1%; HCV inh: 0.1%

How did Cc1cccc(C(=O)N2CCc3cc(CNS(=O)(=O)c4cccs4)ccc32)c1 do in these assays?
HCMV antiviral: -61.8*; FMDV inh: inconclusive; Vaccinia mCherry: -22.0%; VACV Venus inh: -28.3%

Results for CC(C)Cc1nc2oc3c(NCCCN4CCOCC4)ncnc3c2c2c1CCC2 ?
HCMV antiviral: inconclusive; FMDV inh: -3.1%; HCV inh: 10µM*

Results for CCCc1nc2ccccc2c(C(=O)OC(C)C(=O)NCc2ccc3c(c2)OCO3)c1CC (configuration not stated) ?
HCMV antiviral: -35.0; FMDV inh: inconclusive; Vaccinia mCherry: inconclusive; VACV Venus inh: 10µM*; HCV inh: inconclusive

Results for O=C(COc1ccccc1-c1nc(-c2ccccc2)no1)Nc1ccc([N+](=O)[O-])cc1 ?
HCMV antiviral: 12.7; FMDV inh: -9.1%; Vaccinia mCherry: -4.7%; VACV Venus inh: 2.6%

How did C=C(C(=O)c1ccccc1)C(CC(=O)c1ccccc1)c1ccccc1 (configuration not stated) do in these assays?
HCMV antiviral: -101.4*; FMDV inh: 17.8µM*; Vaccinia mCherry: 12.6µM*; VACV Venus inh: inconclusive; HCV inh: 12.6µM*

Results for Cc1cccc(-n2c(Cn3nc(C)c([N+](=O)[O-])c3C)n[nH]c2=S)c1 ?
HCMV antiviral: -98.3*; FMDV inh: -12.8%; VACV Venus inh: -4.7%; HCV inh: 7.8%

What do the screens show for `c1coc(-c2nc3c4ccccc4ccn3c2Cc2ccsc2)c1`?
HCMV antiviral: 58.1

Results for COc1ccc2[nH]cc(CCNc3ncncc3-c3ccccc3Cl)c2c1 ?
FMDV inh: 35.5µM*

Results for CN(C)CCCNc1ncnc2sc(-c3ccccc3)cc12 ?
HCMV antiviral: -6.3; FMDV inh: -13.6%; HCV inh: inconclusive

What do the screens show for `COC(=O)C(Cc1ccc(O)cc1)NS(=O)(=O)Cc1ccccc1` (configuration not stated)?
HCMV antiviral: 12.0

What do the screens show for `Cn1c(=O)c2c(nc(NCC(O)CO)n2CCc2ccccc2)n(C)c1=O` (configuration not stated)?
HCMV antiviral: 31.2; FMDV inh: -15.7%; VACV Venus inh: 11.1%; HCV inh: 6.6%

What do the screens show for `COc1cc(-c2noc(-c3ccc(NCC4CCCO4)c([N+](=O)[O-])c3)n2)cc(OC)c1OC` (configuration not stated)?
HCMV antiviral: -3.3; FMDV inh: 11.2µM*; Vaccinia mCherry: -11.5%; VACV Venus inh: -8.9%

What do the screens show for `Clc1ccc(Nc2nc(NCc3ccco3)nc3nccnc23)cc1`?
Vaccinia mCherry: -2.9%; VACV Venus inh: -13.4%

Results for CCOc1nc(C#N)nc(N2CCOCC2)n1 ?
Vaccinia mCherry: 41.8%; VACV Venus inh: -8.4%

Results for CCc1nc(SCC(=O)c2ccccc2)c2c(=O)n(C)c(=O)n(C)c2n1 ?
HCMV antiviral: 0.0; FMDV inh: inconclusive; Vaccinia mCherry: -4.5%; VACV Venus inh: -6.5%; HCV inh: 12.6µM*

Results for CC(O)CNc1nc2c(c(=O)n(C)c(=O)n2C)n1CCc1ccccc1 (configuration not stated) ?
HCMV antiviral: 3.3; FMDV inh: inconclusive; Vaccinia mCherry: -17.6%[1.46 µM]; VACV Venus inh: -24.4%; HCV inh: 28.2µM*

How did Cc1nn(-c2ccccc2)c(C)c1CC(=O)NCC1Cc2cc(-c3cncnc3)ccc2O1 (configuration not stated) do in these assays?
FMDV inh: -11.1%; Vaccinia mCherry: -11.1%; VACV Venus inh: 1.7%

Results for CC(=O)c1c(C)[nH]c(C(=O)OCc2ccc(Br)cc2)c1C ?
HCMV antiviral: -39.8; FMDV inh: 0.0%; Vaccinia mCherry: inactive; VACV Venus inh: -18.8%; HCV inh: 4.47µM*

Results for CCOn1c(-n2nc(C)cc2C)nc2ccccc2c1=O ?
HCMV antiviral: -26.1; FMDV inh: 14.3%; HCV inh: 22.8%

How did CCOc1ccccc1C(=O)Nc1ccc(S(=O)(=O)Nc2onc(C)c2C)cc1 do in these assays?
HCMV antiviral: 2.1; FMDV inh: 18.0%; Vaccinia mCherry: -11.0%; VACV Venus inh: -6.1%

Results for O=C(N[C@H]1CC[C@@]23CCCN2C(=O)CCC[C@H]3[C@H]1Cc1ccccc1)c1ccc(Cl)c(C(F)(F)F)c1 ?
HCMV antiviral: 7.3

How did CSc1oc(-c2ccc(F)cc2)nc1S(=O)(=O)c1ccccc1 do in these assays?
HCMV antiviral: -0.4; Vaccinia mCherry: -14.1%; VACV Venus inh: -13.2%; HCV inh: -6.6%

How did Cc1c(-c2ccccc2)nnn1-c1ccc(F)c(Cl)c1 do in these assays?
HCMV antiviral: 28.0

Results for COC(=O)C1=C(C)NC(=O)NC1c1ccc(-c2ccc(Cl)cc2)o1 (configuration not stated) ?
HCMV antiviral: inconclusive; FMDV inh: -27.5%; Vaccinia mCherry: -4.6%; VACV Venus inh: -15.6%; HCV inh: 8.91µM*

How did Cc1ccc(CNS(=O)(=O)c2ccc3[nH]c4c(c3c2)CCCCC4)cc1 do in these assays?
HCMV antiviral: -0.1; FMDV inh: -12.5%; Vaccinia mCherry: -11.2%; VACV Venus inh: -5.0%
